# Only some compounds are listed: those with a hit (about 7.3% of all), similar ones and a draw of the others.
# HCMV antiviral: qHTS Assay for inhibitors of the human cytomegalovirus (HCMV) | HFF cells, HCMV-luciferase reporter, 72 h; active compounds read low | activity change, negative = inhibition, % at 57.5 µM | 410,000 tested, 4.5% active | AID 1259415, 2018; in the data active = activity change below about -60%; inconclusive = no clear call, values can overlap the other calls; inactive = above about -39%
#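 Luciferase read-out from HCMV-luciferase-infected HFFs (MOI 1 PFU/cell) 72 h post infection at 37C; compounds added after 16 h cell attachment; activity normalized between buffer-only basal and Salinomycin (10uM) inhibitor controls.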
# FMDV inh: High Throughput Screening for Foot and Mouth Disease Virus Antivirals | FMDV antiviral cell-based qHTS | Potency, µM (titrated, usually from 57.9 µM), without a hit: top-dose activity change, negative = inhibition, actives largely listed as inhibitors | 410,000 tested, 1.2% active | AID 1159524, 2015; calls by dose curve; tested in HEK293T cells; note: read-out not given here; potency is the fitted concentration of half-maximal effect; nearly all actives have a fitted effect of over 45% in size
# Vaccinia Venus: qHTS for Stage-Specific Inhibitors of Vaccinia Orthopoxvirus: Venus Reporter Primary qHTS | AID 720580, 2013 | Vaccinia virus Venus reporter expression, fluorescence | Potency, µM (series often up to 36.5 µM), for the others: at the highest dose activity change, negative = inhibition, usual class: inhibitors | 330,000 tested, 0.46% active; calls by dose curve; tested in A549 cells; note: potency is the fitted concentration of half-maximal effect; nearly all actives have a fitted effect of over 30% in size
# HCV inhibitor: qHTS Assay for Inhibitors of Hepatitis C Virus (HCV). 340,000 tested, 3.4% active. Huh7.5.1 HCVcc-Cre infection, luciferase reporter, 44 h. AID 651820, 2012. Potency, µM (doses to about 41.8 µM), inactives show at the highest dose activity change, negative = inhibition, usual class: inhibitors; active = well fitted inhibition curve with a large enough effect; inconclusive = small, poorly fitted or top-dose-only effect, or another doubt; inactive = no such curve, though single readings can be large or run the other way; note: potency is the fitted concentration of half-maximal effect
#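 Cells (1,000/well) were plated 4 h before compound, then infected with HCVcc-Cre virus (~0.5 moi). After 44 h further culture, infection was read as luciferase luminescence following a 15 min substrate incubation at room temperature.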
# Vaccinia mCherry: qHTS for Stage-Specific Inhibitors of Vaccinia Orthopoxvirus: mCherry Reporter Primary qHTS; Potency, µM (top dose mostly 36.5 µM), without a hit: top-dose activity change, negative = inhibition, hits mostly inhibitors; 310,000 tested, 0.63% active; Vaccinia virus mCherry reporter infection, fluorescence; calls by dose curve; tested in A549 cells; note: potency is the fitted concentration of half-maximal effect; nearly all actives have a fitted effect of over 35% in size
# * marks the source's active call; other numbers are inactive results; i = inactive; ? = inconclusive; nt = no result given; + = active, no number. % is set by controls: 0 for no effect and ±100 for the full control effect.
SMILES,HCMV antiviral,FMDV inh,Vaccinia Venus,HCV inhibitor,Vaccinia mCherry
Cc1cc2c([nH]c3ccccc32)c(C)n1,?,0%,0%,?,-24%
CCOC(=O)N1CCN(CC(=O)Nc2c(C(=O)OC)[nH]c3ccc(Cl)cc23)CC1,?,32µM*,-27%,?,?
CCOC(=O)c1[nH]c(C)c(C(=O)N2CCc3ccccc32)c1C,-92*,-11%,?,?,nt
COc1cccc(-c2cc3nc(NCc4ccccc4F)n(C)c(=O)c3s2)c1,26,0%,0%,nt,-10%
CC1CCCCC12NC(=O)N(CC(=O)N1CCN(Cc3ccc(C#N)cc3)CC1)C2=O (centres undefined),0,?,nt,10µM*,nt
CCOc1ccc(N(CC(=O)NCc2ccc(F)cc2)S(=O)(=O)c2c(C)noc2C)cc1,-7,-9%,-10%,12%,i
COc1ccc([C@H]2C[C@H](O)[C@@H](n3cc(COC(=O)c4ccccc4)nn3)CN2C(=O)C2CCCCC2)cc1,-83*,-16%,-15%,nt,12%
Cc1ccc(C[n+]2cc(-c3ccc(Cl)cc3)n3c2CCC3)cc1,-61*,0%,-15%,-25%,i
CC(=O)NC(c1cc(Cl)c2cccnc2c1O)C1CC1 (centres undefined),-97*,0%,nt,nt,nt
CCc1nc(NCc2ccccn2)c2oc3ccccc3c2n1,-63*,16µM*,?,?,nt
COc1ccc(-c2cc(C(F)(F)F)nc(S(=O)(=O)CCCC(=O)Nc3ccccc3C(F)(F)F)n2)cc1OC,-100*,22µM*,-16%,nt,-18%
C=CCn1c(CNC(=O)c2ccccc2F)nnc1SCC(=O)N1CCOCC1,-21,-6%,-13%,25%,-23%
CC(C)(C)c1ccc(OCc2ccc(C(=O)N3CCOCC3)o2)cc1,-71*,-22%,?,?,-23%
Cc1ccc(C)c(COC(=O)c2cc([N+](=O)[O-])ccc2N2CCOCC2)c1,?,-27%,-21%,13µM*,?
CCC1CCc2sc(C(=O)NCC(c3ccccc3OC)N3CCCC3)cc2C1 (centres undefined),?,?,nt,7.1µM*,nt
O=C(OCc1cccc(C(F)(F)F)c1)c1cc([N+](=O)[O-])ccc1N1CCOCC1,-31,-11%,-8%,?,-5%
COc1ccccc1/C=C(/C(=O)OCC(=O)Nc1ccccc1C)c1ccccc1,-62*,?,nt,-4%,nt
N#Cc1cc2ccncc2c2ccccc12,-39,-5%,-8%,nt,i
Cc1cc(N2CCN(C)CC2)nc2ccc(NC(=O)Nc3ccc(F)cc3F)cc12,?,35%,-8%,nt,-10%
CCOC(=O)c1cccn1C1C(=O)N(Cc2ccc(Cl)nc2)c2ccccc21 (centres undefined),-10,nt,nt,nt,nt
CCC(=O)Nc1ccccc1-c1nc2ccccc2n(C(CC)C(=O)Nc2cccc(Cl)c2)c1=O (centres undefined),-108*,?,?,nt,?
COc1cc(C2c3c([nH]c(=O)[nH]c3=O)Nc3ccc4ccccc4c32)ccc1O (centres undefined),57,16%,-3%,10µM*,?
O=C(Oc1nsnc1N1CCCCC1)N1CCOCC1,10,-10%,?,5%,14µM*
Cc1ccc(NC(=O)COC(=O)C2=COCCO2)c([N+](=O)[O-])c1,-11,-8%,-20%,-5%,i
c1ccc2c(C(c3c[nH]c4ccccc34)c3c[nH]c4ccccc34)c[nH]c2c1,nt,nt,-18%,nt,-11%
SMILES,HCMV antiviral,FMDV inh,Vaccinia Venus,HCV inhibitor,Vaccinia mCherry
Cc1ccc(NC(=O)Nc2nnc(N3CCCC3)s2)cc1C,8,16%,-13%,nt,3%
Cn1cccc1C(=O)N1CCC2(CC1)CN(c1ccccn1)C2,nt,-26%,nt,nt,nt
COc1cccc(NC(=O)CN(C)CC(=O)Nc2cccc(C(F)(F)F)c2)c1,-13,-17%,-17%,-20%,i
Cc1ccccc1Cn1cc(S(=O)(=O)CC(=O)Nc2nccs2)c2ccccc21,-76*,nt,-23%,?,-28%
CCc1cccc(CC)c1NC(=O)CN1CC(C)SC1=NC1CCCCC1 (centres undefined),-63*,-13%,1%,4%,-11%
CC1CCCN(CCCNC(=O)c2ccc3c(c2)N(Cc2ccc(Cl)cc2)C(=O)c2ccccc2S3(=O)=O)C1 (centres undefined),-100*,-4%,-25%,nt,-25%
CC(C)(C)c1ccc(Cn2cnc(-c3ccc([N+](=O)[O-])cc3)c2)cc1,56,12%,-26%,?,-6%
CC(CCC(C)[n+]1cccc(Br)c1)[n+]1cccc(Br)c1 (centres undefined),nt,nt,3%,nt,i
COc1ccc(S(=O)(=O)N2CCN(c3ccccc3)CC2)cc1C(=O)N1CCCC1,-7,-19%,-17%,nt,-7%
COCCCNC(=O)C[C@H]1C[C@H](C(=O)N2CCCCC2)[C@@]2(CCc3ccccc3)c3[nH]c4ccc(Cl)cc4c3CCN2C1=O,-5,40µM*,?,5%,?
Cc1cccc2nc(COc3ccc(Cl)c4cccnc34)cn12,-80*,14%,-22%,?,-5%
CN(C)c1cc(O)c(C(=S)Nc2ccccc2)c(N(C)C)c1,40,4%,-4%,11µM*,-5%
CCOc1ccc(N(C)S(=O)(=O)c2ccc(C)c(C(=O)NCc3cccs3)c2)cc1,-1,-6%,nt,14µM*,nt
Cc1ccc2c(c1)-c1c(cnn1CC(=O)N1CCN(c3ccccc3F)CC1)CO2,-87*,-18%,-11%,nt,-16%
Nc1cc(S(=O)(=O)Nc2ccc(Cl)cc2)ccc1N1CCOCC1,-72*,-9%,-13%,?,?
Cc1ccc(C(=O)CC2(O)C(=O)N(CCc3ccccc3)c3ccc(Cl)cc32)cc1 (centres undefined),-104*,-23%,-15%,nt,?
COc1ccc(CNC(=O)c2oc3c(c2C)-c2nn(Cc4ccccc4Cl)cc2CC3)cc1,?,-29%,-23%,nt,-25%
CCCCN(CC)CCCNC(=O)Nc1sc2nc3n(c(=O)c2c1C)CCC(C)CC3 (centres undefined),-37,0%,-5%,nt,i
Cc1ccc(C)c(NC(=O)Cn2c(=O)n(CCC(=O)NCc3ccc4c(c3)OCO4)c(=O)c3ccccc32)c1,-2,13%,-3%,nt,-3%
Cc1ccccc1-c1ccc2c(c1)COCC(=O)N2C,1,nt,nt,nt,nt
Cc1ccc(NC(=O)c2ccc(OCC3CCCO3)cc2)cc1Cl (centres undefined),?,-6%,-23%,nt,?
COC(=O)Nc1cc(C)nc2ccccc12,30,-5%,1%,-27%,nt
O=c1cc(-c2ccccc2)[nH]c2ccccc12,-76*,-12%,?,-26%,?
